A short description of assay [1]: ATG_CRE_CIS: Attagene CIS-FACTORIAL HepG2 Assay for human cAMP Responsive Element (CRE) binding protein 3 (AID 2282926). The following applies: HepG2 CRE cis-reporter, Attagene multiplexed mRNA; actives raise or lower the signal. Summed up: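 Readout: fluorescently labelled reporter transcripts resolved by capillary electrophoresis after RT-PCR, taken 24 h post-dosing in transfected HepG2. Endogenous transcription factor activity drives each cis-element reporter; gain or loss of signal fitted relative to DMSO control.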

Assay [2] in a line: ATG_CMV_CIS: Attagene CIS-FACTORIAL HepG2 Assay for human CMV (Internal Marker) (AID 2282928).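 Note: endpoint acts as a background internal control marker rather than a target.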 Particulars: HepG2 CMV promoter reporter, transcription factor profiling; actives raise or lower the signal. The method in brief:
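Fluorescence intensity of RT-PCR-derived reporter fragments, resolved by capillary electrophoresis, gives the signal. HepG2 liver cells bearing transfected cis-element reporters were treated 24 h; activity in either direction was fit relative to DMSO-treated controls.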

A short description of assay [3]: ATG_DR4_LXR_CIS: Attagene CIS-FACTORIAL HepG2 Assay for human Liver X Receptor (LXR), DR4 submotif (AID 2282929). Particulars: HepG2 Attagene DR4 cis-reporter, mRNA transcription; actives raise or lower the signal. The method in brief:
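Cells were transfected with multiple reporter transcription units, exposed to chemicals for 24 hours, then lysed for RNA. Reporter mRNA induction was measured by RT-PCR with capillary electrophoresis detection and fitted in both directions relative to DMSO.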

Assay [4] deals with Aryl hydrocarbon receptor (Homo sapiens) (UniProt P35869). The assay can be described thus: ATG_Ahr_CIS: Attagene CIS-FACTORIAL HepG2 Assay for human Aryl Hydrocarbon Receptor (Ahr) (AID 2282930). The following applies: HepG2 AhR cis-factorial reporter transcription; actives raise or lower the signal. Summed up: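 Following 24 h of chemical dosing, transfected HepG2 liver cells with cis-driven reporter units were lysed for RNA; reporter mRNA was quantified via RT-PCR and capillary electrophoresis, and responses fitted bidirectionally from DMSO.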
Sequence of Aryl hydrocarbon receptor (Homo sapiens) (P35869 whole entry, looked up): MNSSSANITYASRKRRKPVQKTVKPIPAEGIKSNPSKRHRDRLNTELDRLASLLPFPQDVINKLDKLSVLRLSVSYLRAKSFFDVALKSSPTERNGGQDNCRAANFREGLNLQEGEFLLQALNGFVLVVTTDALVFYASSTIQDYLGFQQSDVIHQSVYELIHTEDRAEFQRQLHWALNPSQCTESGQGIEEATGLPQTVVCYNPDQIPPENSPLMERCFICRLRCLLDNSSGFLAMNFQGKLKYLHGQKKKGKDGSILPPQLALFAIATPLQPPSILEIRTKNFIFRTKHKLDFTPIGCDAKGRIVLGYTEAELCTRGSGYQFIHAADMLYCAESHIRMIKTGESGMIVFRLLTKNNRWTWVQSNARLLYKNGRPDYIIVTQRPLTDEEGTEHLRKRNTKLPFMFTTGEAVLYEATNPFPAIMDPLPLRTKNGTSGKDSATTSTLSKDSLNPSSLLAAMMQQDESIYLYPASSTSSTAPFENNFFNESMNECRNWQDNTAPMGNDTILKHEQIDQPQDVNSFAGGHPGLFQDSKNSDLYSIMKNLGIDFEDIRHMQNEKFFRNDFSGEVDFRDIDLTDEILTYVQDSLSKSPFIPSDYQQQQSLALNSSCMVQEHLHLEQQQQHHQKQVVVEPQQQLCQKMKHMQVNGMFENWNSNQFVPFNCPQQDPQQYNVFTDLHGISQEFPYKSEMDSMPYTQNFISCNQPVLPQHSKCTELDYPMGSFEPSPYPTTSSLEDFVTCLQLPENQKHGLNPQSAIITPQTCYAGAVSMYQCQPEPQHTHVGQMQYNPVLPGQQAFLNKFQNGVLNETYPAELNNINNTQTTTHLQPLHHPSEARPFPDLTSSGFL

Assay [5] in a line: ATG_AP_1_CIS: Attagene CIS-FACTORIAL HepG2 Assay for human Activator Protein 1 (AP-1) (AID 2282931). The following applies: HepG2 Attagene cis-factorial AP-1 reporter mRNA; actives raise or lower the signal. The method in brief:
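Endogenous transcription-factor activity in human HepG2 liver cells is read through a cis-promoter reporter transcript, sampled 24 h after dosing. Detection uses RT-PCR with capillary electrophoresis; values come from bidirectional fitting relative to DMSO.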

Assay [6] in a line: ATG_AP_2_CIS: Attagene CIS-FACTORIAL HepG2 Assay for human Activator Protein 2 (AP-2) (AID 2282932). The following applies: HepG2 AP-2 cis-reporter, Attagene transcription factor profiling; actives raise or lower the signal. The method in brief: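 Cells (HepG2) transfected with promoter-driven reporter constructs, treated 24 h. Total RNA reverse-transcribed, reporter cDNA PCR-amplified, FAM-labelled by primer extension, digested, resolved by capillary electrophoresis. Activity fitted both directions versus DMSO.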

Assay [7] in a line: ATG_BRE_CIS: Attagene CIS-FACTORIAL HepG2 Assay for human Bone Morphogenetic Protein (BMP) Response Element (BRE) (AID 2282933). The following applies: HepG2 BMP response element reporter, Attagene transcription factor profiling; actives raise or lower the signal. Summed up:
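HepG2 cells transiently transfected with CIS reporter units (endogenous TF activity, BMP response element), dosed 24 h. Reporter mRNA quantified by RT-PCR, fluorescent labelling and capillary electrophoresis; bidirectional fit vs DMSO baseline.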

In assay [8] the target is Retinoic acid receptor alpha (Homo sapiens) (UniProt P10276). The assay can be described thus: ATG_DR5_RAR_CIS: Attagene CIS-FACTORIAL HepG2 Assay for human Retinoic Acid Receptor Alpha (RARE), DR5 submotif (AID 2282934). Particulars: HepG2 Attagene cis-factorial RARE DR5 reporter, mRNA; actives raise or lower the signal. Summed up:
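Transfected HepG2 reporter cells are exposed to chemicals for 24 h. Then RNA is extracted and the DR5 element reporter transcript is measured by RT-PCR and capillary electrophoresis, with bidirectional curve fitting relative to DMSO.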

Assay [9] addresses Transcription factor E2F1 (Homo sapiens) (UniProt Q01094). The assay is described as follows: ATG_E2F_CIS: Attagene CIS-FACTORIAL HepG2 Assay for human E2F Transcription Factor 1 (AID 2282935). The following applies: HepG2 Attagene cis-reporter, E2F reporter RNA transcripts; actives raise or lower the signal. Summed up:
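First, HepG2 cells were transfected with reporter transcription units. Next, they were dosed for 24 h. Then RNA was isolated, converted to cDNA, PCR-amplified, FAM-labeled, HpaI-digested and analyzed by capillary electrophoresis.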

The target in assay [10] is CCAAT/enhancer-binding protein beta (Homo sapiens) (UniProt P17676). The assay is described as follows: ATG_C_EBP_CIS: Attagene CIS-FACTORIAL HepG2 Assay for human CCAAT/Enhancer Binding Protein (C/EBP) beta (AID 2282927). Particulars: HepG2 Attagene cis-factorial transcription factor reporter; actives raise or lower the signal. Summed up:
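Chemical-treated HepG2 cells (24 h) bearing cis-regulated reporter constructs were processed for total RNA, then reverse transcription, PCR amplification, fluorescent primer extension and fragment analysis; gain- and loss-of-signal were fitted against DMSO.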

Activity calls are given as the source filed them. Rule for the calls: active = hit-call score of the fitted dose curve at least 0.9, where 1 is the maximum; inactive = score below 0.9.

We go through 20 compounds from PubChem BioAssay (EPA / NIEHS).

By AC50 is commonly meant the concentration at which the activity in the assay is half-maximal.

Sequence of Retinoic acid receptor alpha (Homo sapiens) (P10276 whole entry, looked up): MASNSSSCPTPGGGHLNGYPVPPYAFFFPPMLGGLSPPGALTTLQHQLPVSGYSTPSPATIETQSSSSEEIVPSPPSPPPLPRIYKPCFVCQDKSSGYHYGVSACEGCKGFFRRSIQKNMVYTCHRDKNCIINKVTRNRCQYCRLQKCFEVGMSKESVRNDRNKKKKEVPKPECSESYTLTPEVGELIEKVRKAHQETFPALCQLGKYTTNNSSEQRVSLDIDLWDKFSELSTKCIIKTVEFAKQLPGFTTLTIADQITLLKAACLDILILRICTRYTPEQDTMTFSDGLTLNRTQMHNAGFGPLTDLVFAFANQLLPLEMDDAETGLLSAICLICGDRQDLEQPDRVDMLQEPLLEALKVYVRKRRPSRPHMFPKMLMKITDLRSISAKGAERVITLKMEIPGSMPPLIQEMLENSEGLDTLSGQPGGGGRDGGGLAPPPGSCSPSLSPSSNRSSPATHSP
Sequence of Transcription factor E2F1 (Homo sapiens) (Q01094 whole entry, looked up): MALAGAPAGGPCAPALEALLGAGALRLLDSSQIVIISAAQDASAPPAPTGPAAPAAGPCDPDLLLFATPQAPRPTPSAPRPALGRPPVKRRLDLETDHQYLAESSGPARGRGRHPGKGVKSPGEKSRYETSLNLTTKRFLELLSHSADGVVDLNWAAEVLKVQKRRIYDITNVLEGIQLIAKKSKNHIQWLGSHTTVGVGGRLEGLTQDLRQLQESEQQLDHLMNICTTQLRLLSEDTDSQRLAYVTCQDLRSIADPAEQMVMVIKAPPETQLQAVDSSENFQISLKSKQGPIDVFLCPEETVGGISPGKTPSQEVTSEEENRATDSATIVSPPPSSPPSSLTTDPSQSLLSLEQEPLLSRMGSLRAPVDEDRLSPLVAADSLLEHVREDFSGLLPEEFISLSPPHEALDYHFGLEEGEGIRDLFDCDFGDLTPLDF
Sequence of CCAAT/enhancer-binding protein beta (Homo sapiens) (P17676 whole entry, looked up, the tested form may be a part): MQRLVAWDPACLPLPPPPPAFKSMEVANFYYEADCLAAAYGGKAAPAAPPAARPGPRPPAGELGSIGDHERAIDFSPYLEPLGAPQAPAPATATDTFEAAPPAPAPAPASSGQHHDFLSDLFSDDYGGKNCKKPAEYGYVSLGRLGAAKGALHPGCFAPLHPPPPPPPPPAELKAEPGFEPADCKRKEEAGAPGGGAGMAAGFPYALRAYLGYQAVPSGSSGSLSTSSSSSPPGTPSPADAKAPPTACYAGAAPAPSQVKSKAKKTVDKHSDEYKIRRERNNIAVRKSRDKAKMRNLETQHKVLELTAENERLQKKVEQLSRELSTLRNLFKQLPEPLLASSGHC

For the compound `Cc1cccc(C(=O)O)c1`, the outcome in assay [1], in assay [2], in assay [3], in assay [4], in assay [5] and in assay [6] was inactive. Besides, the compound was classed as inactive in assay [7], in assay [8] and in [9].
For `CC(=O)c1ccc[nH]1`, the compound was classed as inactive in [1], in assay [2], in assay [4], in assay [5], in assay [6] and in [7]. Besides, the outcome in assay [8] was inactive.
As to `CC(C)=CCCC(C)C=O` (stereo unspecified), the compound was called inactive in assay [1], in [2], in assay [3], in assay [4], in assay [5] and in assay [6]. Besides, the result in assay [7], in [8] and in assay [9] was inactive.
Consider `CCOc1nc(F)cc2nc(S(=O)(=O)Nc3c(Cl)cccc3C(=O)OC)nn12`, for which the outcome in [1], in assay [2], in assay [3], in [5], in assay [6] and in assay [7] was inactive. Further, in [8], the call was inactive.
In the case of `CC=CC(=O)N(CC)c1ccccc1C`, the call in assay [1], in [2], in [3], in assay [4], in [5] and in assay [6] was inactive. The outcome in assay [7], in assay [8] and in assay [9] was inactive.
On to `Cc1cc(C)c(C)c(O)c1`, for which the result in [1], in assay [10], in assay [2], in assay [5], in [6] and in [7] was inactive. The outcome in [8] and in assay [9] was inactive.
As for `C=C(C)C(=O)OCC(C)C`, the compound was called inactive in assay [1], in assay [2], in assay [3], in [4], in assay [5] and in assay [6]. Also, the compound was called inactive in [7], in [8] and in assay [9].
Take `COc1cc(C)ccc1C(C)C`: the call in assay [1], in assay [2], in assay [3], in [4], in [5] and in [6] was inactive. The outcome in [7] and in [8] was inactive.
For the compound `Cc1cccc(OCCOc2cccc(C)c2)c1`, the call in assay [1], in [2], in assay [3], in assay [4], in [5] and in assay [6] was inactive. Besides, the outcome in [7], in assay [8] and in [9] was inactive.
`CC=CC(F)(F)C(F)(F)C(F)(F)F`: the compound was classed as inactive in assay [1], in assay [2], in assay [3], in [4], in assay [5] and in assay [6]. Further, the result in assay [7], in assay [8] and in assay [9] was inactive.
On to `O=S(=O)(O)CC(O)CCl` (stereo unspecified), for which the outcome in assay [1], in assay [2], in [3], in assay [5], in assay [6] and in assay [7] was inactive. In addition, the compound was called inactive in assay [8] and in [9].
Regarding `CCCCC/C=C\CCC=O`, the call in assay [1], in [2], in assay [3], in assay [5], in assay [6] and in assay [7] was inactive. The outcome in [8] was inactive.
As for `CCCCCC(C)O` (stereo unspecified), the compound was classed as inactive in assay [1], in assay [2], in [3], in [4], in assay [5] and in assay [6]. The result in [7], in assay [8] and in assay [9] was inactive.
For `O=C(c1ccccc1)c1ccc(O)c(O)c1O`, the outcome in [1], in assay [10], in assay [2], in [5], in [6] and in [7] was inactive. For the same compound, the call in assay [8] and in [9] was inactive.
Regarding `C=CC(=O)OCCOC(=O)C=C`, the call in [1], in assay [7], in [8] and in assay [9] was inactive. Besides, the AC50 was 27.2 µM (active) in [2], 27.4 µM (active) in assay [3], 126 µM (active) in assay [5] and 27.2 µM (active) in assay [6].
For `CC(C)=CC1CC(C)CCO1` (stereo unspecified), the compound was classed as inactive in [1], in assay [2], in [3], in assay [5], in [6] and in [7]. Moreover, the compound was classed as inactive in [8] and in assay [9].
Take `NC(=O)C1CO1` (stereo unspecified): the call in assay [1], in [2], in assay [3], in [5], in assay [6] and in [7] was inactive. The compound was called inactive in [8] and in [9].
Take `O=c1c2ccccc2oc2ccccc12`: the result in assay [1], in [2], in [3], in assay [4], in assay [5] and in assay [6] was inactive. Besides, the compound was called inactive in [7], in assay [8] and in [9].
With `Cc1ccc(C(C)c2ccc(C)c(C)c2)cc1C`, the compound was called inactive in assay [1], in [6], in assay [7], in assay [8] and in assay [9]. Further, the half-maximal activity concentration (AC50) in [2] was 40.9 µM (active); in assay [3], 117 µM (active); in assay [5] it was 48.7 µM (active).
As for `CCCCCCC(O)CO` (stereo unspecified), the compound was called inactive in assay [1], in assay [2], in assay [3], in [4], in [5] and in assay [6]. For the same compound, the result in assay [7], in assay [8] and in [9] was inactive.
